The list is not random: actives were taken first. Their share in the collection is about 0.8%.
PGK inhibitor: inhibitors of T. brucei phosphoglycerate kinase. PGK/GAPDH coupled, Kinase-Glo luminescence, 60 min. Potency, µM (doses to about 57.5 µM), for inactives: top-dose activity change, negative = inhibition, actives largely listed as inhibitors. 0.043% of 380,000 active. AID 602233; also: potency is read from the fitted curve at half-maximal effect; % is scaled to controls: 0 for no effect and ±100 for the full control effect; nearly all actives have a fitted effect of over 60% in size
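Recombinant glycosomal PGK reaction used 1,3-bisphosphoglycerate generated in-well by GAPDH (100nM final) in 100mM TEA pH 7.6, 5mM MgCl2, 0.01% Tween-20. After 60 minutes at room temperature, ATP was read by Kinase-Glo Plus luminescence end-point.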
FEN1 inhibitor: human FEN1 inhibition | Recombinant FEN1 flap cleavage, fluorescence, 15 min | 0.35% of 390,000 active | Potency, µM (doses to about 114 µM), without a hit: at the top dose activity change, negative = inhibition, most hits filed as inhibitors | P39748; also: potency is read from the fitted curve at half-maximal effect; % is scaled to controls: 0 for no effect and ±100 for the full control effect; nearly all actives have a fitted effect of over 65% in size
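Potency values derive from four-parameter Hill fits of normalized qHTS data. The reaction used 10 nM FEN1 preincubated 15 min at room temperature with compound, then 50 nM DNA substrate, read at 0 and 15 min.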
PI4K2A inh: inhibitors of human PI4K2A | Q9BTU6 | purified PI4K2A, ADP-Glo luminescence, 1 h; hits give low values | activity change, negative = inhibition, % at 76.9 µM | 0.13% of 420,000 active | AID 1346378; in the data active = activity change below about -50%; inconclusive = mostly about -30% to -49%;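 also: -100% = wells without enzyme as full effect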
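ADP-Glo luminescence measured ADP generated by PI4K2A enzyme (4 ug/mL before mixing) with 1.2 mM PI substrate (pre-mix) and 300 microM ATP (pre-mix). Tris pH7.5 buffer with MgCl2, Triton X-100; 1 h reaction at ambient temperature.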
TDP1 block: TDP1 (human) enzyme inhibition. Q9NUW8. recombinant TDP1, AlphaScreen DNA substrate cleavage. Potency, µM (doses to about 130 µM), inactives show top-dose activity change, negative = inhibition, hits mostly inhibitors. 0.28% of 350,000 active; also: potency is read from the fitted curve at half-maximal effect; % is scaled to controls: 0 for no effect and ±100 for the full control effect; nearly all actives have a fitted effect of over 40% in size
Target sequence (Q9NUW8 whole entry, looked up): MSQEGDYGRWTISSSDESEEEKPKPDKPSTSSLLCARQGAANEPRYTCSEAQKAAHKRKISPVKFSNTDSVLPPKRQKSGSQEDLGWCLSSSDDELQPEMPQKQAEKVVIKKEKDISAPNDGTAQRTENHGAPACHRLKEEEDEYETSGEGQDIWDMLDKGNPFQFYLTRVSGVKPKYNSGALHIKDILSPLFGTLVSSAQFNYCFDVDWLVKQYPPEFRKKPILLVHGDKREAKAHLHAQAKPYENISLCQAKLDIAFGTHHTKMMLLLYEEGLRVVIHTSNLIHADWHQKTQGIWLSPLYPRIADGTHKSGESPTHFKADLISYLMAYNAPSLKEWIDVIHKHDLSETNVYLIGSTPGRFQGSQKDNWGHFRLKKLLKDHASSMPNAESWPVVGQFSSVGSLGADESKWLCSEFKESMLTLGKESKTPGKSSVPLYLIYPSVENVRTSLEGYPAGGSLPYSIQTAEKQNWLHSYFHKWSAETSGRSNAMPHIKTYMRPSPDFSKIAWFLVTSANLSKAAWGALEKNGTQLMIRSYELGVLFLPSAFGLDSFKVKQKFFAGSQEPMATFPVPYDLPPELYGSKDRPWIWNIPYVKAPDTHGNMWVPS
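E. coli-derived human Tdp1, 1 nM final. Cpd preinc 15 min RT; substrate 15 nM final, 5 min RT; AS bead mix 10 ug/ml final, 10 min RT. Signal loss = tyrosine-FITC cleavage. No-enzyme wells = max signal.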
Tb PFK inh-1: blocks T. brucei phosphofructokinase; O15648; T. brucei PFK, ADP-Glo luminescence; Potency, µM (doses to about 57.5 µM), for the others: top-dose activity, negative = inhibition, usual class: inhibitors; 0.17% of 330,000 active; AID 485367;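 also: potency is read from the fitted curve at half-maximal effect; 0% = uninhibited 1x PFK enzyme wells and -100% = no-enzyme wells; nearly all actives have a fitted effect of over 60% in size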
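Compounds were pin-transferred as a titration series up to 57 uM into substrate buffer (0.5 mM F6P, 0.1 mM ATP, pH 8.0), then 1.25 nM PFK was added and reactions ran 45 min before ADP-Glo detection.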
APEX1 inh: APE1 (human) endonuclease inhibition. P27695. recombinant APE1, TAMRA/BHQ-2 abasic DNA cleavage fluorescence. Potency, µM (titrated, usually from 65.8 µM), for the others: top-dose activity change, negative = inhibition, most hits filed as inhibitors. AID 2517. 0.35% of 350,000 active;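 also: potency is read from the fitted curve at half-maximal effect; plate controls were vehicle for no effect and reference inhibitor for full effect; nearly all actives have a fitted effect of over 55% in size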
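Kinetic fluorescence read (525 ex/598 em nm, three reads 60 s apart) of AP-site incision; signal = third minus first read. Enzyme 0.75 nM, dual-labelled THF duplex 50 nM, compound preincubation 15 min RT.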
TbPFK ATP: orthogonal confirmation of T. brucei phosphofructokinase inhibitors. shares compounds with Tb PFK inh-1. Tb PFK enzyme, ATP depletion, Kinase-Glo Plus luminescence. 47% of 1,100 active. Potency, µM (top dose mostly 57.5 µM), for inactives: top-dose inhibition; calls by dose curve; also: potency is read from the fitted curve at half-maximal effect; nearly all actives have a fitted effect of over 60% in size
Tb PFK inh-2: validation of T. brucei phosphofructokinase inhibitors | shares compounds with Tb PFK inh-1 | purified T. brucei PFK, ADP-Glo luminescence, 45 min | Potency, µM (series often up to 57.5 µM), without a hit: at the top dose activity change, negative = inhibition, actives largely listed as inhibitors | 41% of 1,100 active;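 also: potency is read from the fitted curve at half-maximal effect; plate controls were full PFK enzyme control for no effect and no enzyme control for full effect; nearly all actives have a fitted effect of over 60% in size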
Active calls of the source: *; i = inactive; ? = inconclusive; · = not tested or not shown; [ ] = another dose, or the depositor's remark. Unless noted, calls follow the shape of the dose curve; as a rule, active = well fitted curve in the direction sought with a large enough effect; inconclusive = small, poorly fitted or top-dose-only effect, or another doubt; inactive = no such curve, though single readings can be large; an effect the other way counts as inactive or inconclusive.

SMILES | PGK inhibitor | FEN1 inhibitor | PI4K2A inh | TDP1 block | Tb PFK inh-1 | APEX1 inh | TbPFK ATP | Tb PFK inh-2
NC1CCCCC1N (configuration not stated) | · | · | · | 2% | · | -2% | · | ·
Cc1c(C(=O)c2cccc3ccccc23)c2cccc3c2n1[C@@H](CN1CCOCC1)CO3 | · | · | · | 9% | · | -11% | · | ·
Cc1cc(OCC(=O)Nc2ccc(S(=O)(=O)N3CCN(C)CC3)cc2)ccc1Cl | -11% | 13% | 0 | 5% | 27µM* | -15% | ? | ?
COc1ccc(OC)c(CC(=O)O)c1 | -7% | -15% | 6 | 2% | -1% | -6% | · | ·
Cc1cc2cc(CNC(=O)Nc3ccc(Cl)c(Cl)c3)ccc2n1C | i | -2% | -5 | · | -3% | ? | · | ·
O=C(Cn1sc2ccccc2c1=O)NC12CC3CC(CC(C3)C1)C2 | -2% | -2% | -2 | 12% | 4.3µM* | 3% | ? | 9.5µM*
Clc1nc(Cl)nc(Cl)n1 | · | · | · | 0% | · | 17% | · | ·
COc1ccc(C(=O)NCc2ccc(Cl)c(Cl)c2)cc1OC | 0% | 4% | -1 | -2% | 13µM* | 2% | 8.5µM* | 27µM*
Cc1ccc(S(=O)(=O)CCC(=O)c2cccc([N+](=O)[O-])c2)cc1 | -2% | -25% | 31 | 6% | 13µM* | -8% | 21µM* | ?
Cc1nnc(Sc2cc(NCCCO)c([N+](=O)[O-])c3nonc23)s1 | -5% | 45µM* | ? | -5% | 6µM* | -4% | 1.9µM* | 3.4µM*
Fc1cccc(-c2csc(-c3ccno3)n2)c1 | i | -7% | -3 | 0% | ? | 11% | ? | ?
O=C(Nc1ccccc1-c1ccc(Cl)cc1)c1cccnc1Cl | · | · | i | 15% | · | ? | · | ·
Cc1ncc(C[n+]2csc(CCOP(=O)(O)O)c2C)c(N)n1 | · | · | · | 15% | · | · | · | ·
O=C(NCc1cccnc1)Nc1ccc([N+](=O)[O-])cc1 | i | 3% | -2 | 3% | -12% | 5% | · | ·
NC(=O)CF | · | · | · | 8% | · | -1% | · | ·
O=[N+]([O-])c1ncccc1OCc1ccc(Cl)c(Cl)c1 | -9% | -8% | 5 | 6% | ? | 53% | 15µM* | 17µM*
CCOc1cc(/C=N/NC(=O)c2cccs2)ccc1OC(=O)N1CCOCC1 | -4% | 5% | -3 | 3% | 1% | 24% | · | ·
CC(=O)N1CCN(c2ccc(OC[C@@H]3CO[C@@](Cn4ccnc4)(c4ccc(Cl)cc4Cl)O3)cc2)CC1 | · | 2% | · | 16%[21 µM] | · | · | · | ·
O=C(O)CCCC[C@@H]1SC[C@H]2NC(=O)N[C@@H]12 | · | · | · | 30%[56.1 µM] | · | -4% | · | ·
FC(F)(F)c1cccc(N2CCNCC2)c1 | · | · | · | -2% | -11% | 5% | · | ·
C[C@@H]1CC[C@H]2[C@H](C)[C@H]3CC[C@@]4(O)[C@@H]5CC(=O)[C@H]6CC(=O)CC[C@]6(C)[C@H]5C[C@H]4[C@@H]3CN2C1 | · | · | · | 6% | · | -4% | · | ·
CON(C)C(=O)Nc1ccc(Cl)cc1 | 10% | -2% | 0 | -1% | -11% | 3% | · | ·
C/C=C1/CN2CC[C@]34C(=C(C=O)[C@H]1C[C@@H]23)Nc1ccccc14 | · | · | · | 17% | · | -7% | · | ·
CC(NC(=O)c1ccco1)C(=O)N1CCN(c2cccc(C(F)(F)F)c2)CC1 (configuration not stated) | i | 1% | -3 | -1% | ? | 4% | 14% | -10%
CCOC(=O)CCCc1cc[c]([Sb](=[O])([OH])[OH])cc1 | · | 3.5µM* | · | 0.25µM* | · | · | · | ·
SMILES | PGK inhibitor | FEN1 inhibitor | PI4K2A inh | TDP1 block | Tb PFK inh-1 | APEX1 inh | TbPFK ATP | Tb PFK inh-2
Cc1nnc(SCc2ccc(Cl)c(Cl)c2)s1 | 15% | -7% | 3 | 0% | 24µM* | 3% | 11µM* | 13µM*
NC1CCCC[C@@H]1N (some centres not stated) | · | · | · | 13% | · | 10% | · | ·
O=C(N/N=C/c1ccc2c(c1)OCO2)C1COc2ccccc2O1 (configuration not stated) | · | -20% | 2 | 4% | ? | 1% | 19µM* | 21µM*
O=C1NC(=O)N(c2ccccc2)C(=O)/C1=C/C=C/c1ccco1 | -5% | ? | -27 | · | ? | ? | · | ·
CCOC(=O)c1c(-c2ccc(OC)cc2)csc1/N=C/C1=C(O)CCCC1=O | 2% | -4% | -6 | 5% | ? | 1% | 0% | -2%
ClC(Cl)Br | · | · | · | 2% | · | 3% | · | ·
C[C@H](CN1CCOCC1)C(C(=O)N1CCCC1)(c1ccccc1)c1ccccc1 | · | · | i | · | · | · | · | ·
COc1ccc(NC2=NC(C)(C)CS2)cc1 | 0% | -4% | 11 | 3% | -15% | 6% | · | ·
O=[N+]([O-])c1ccc(N2CCN(c3cccc(Cl)c3)CC2)cn1 | -1% | 0% | 2 | 2% | 12µM* | 11% | ? | 5.4µM*
CCCCCn1c(NC(=O)c2ccco2)c(C(=O)OCC)c2nc3ccccc3nc21 | ? | -7% | ? | 3% | -4% | -1% | · | ·
C/C(=C\c1ccc(N(C)C)cc1)[N+](=O)[O-] | -2% | -2% | 21 | 4% | ? | -1% | -24% | ?
O=C=NCCCCN=C=O | · | · | · | 6% | · | ? | · | ·
Cc1ccc(C(=O)NNC(=O)CNc2cccc(Cl)c2)cc1 | -10% | 10% | 1 | 5% | 19µM* | -4% | 12µM* | 24µM*
O=C1Nc2ccccc2C(=O)C1(Cl)Cc1ccccc1 (configuration not stated) | -2% | 6% | -20 | 8% | ? | -11% | 11µM* | 13µM*
O=C(COC(=O)Cc1ccccc1)Nc1cc(S(=O)(=O)N2CCOCC2)ccc1N1CCCC1 | -3% | -13% | 1 | 7% | 4% | 6% | · | ·
Clc1ccc(CNc2cnccn2)cc1Cl | 0% | -2% | -1 | · | 6.7µM* | 47% | 5.4µM* | 9.5µM*
COc1ccc(-n2c(SCC(=O)c3c(N)n(C)c(=O)n(C)c3=O)nc3ccccc32)cc1 | -6% | -3% | 6 | 0% | -2% | 13% | · | ·
CC1(C)CN=C(Nc2ccccc2C(F)(F)F)S1 | -7% | 2% | 4 | 5% | -9% | -1% | · | ·
C[C@@H]1O[C@@H](O[C@@H]2C=C3CC[C@@H]4[C@H](CC[C@]5(C)[C@@H](c6ccc(=O)oc6)CC[C@]45O)[C@@]3(C)CC2)[C@H](O)[C@H](O)[C@H]1O | · | · | 4 | · | · | 29%[21 µM] | · | ·
CC(N)C(=O)c1ccco1 (configuration not stated) | -1% | 0% | 2 | 3% | -1% | -3% | · | ·

From PubChem
